Consider 16 compounds from PubChem BioAssay (Tox21).

The nature of assay [1]: Caspase-3/7 induction in HepG2 cells by small molecules, qHTS assay (AID 1346978). Further: nearly all actives have a fitted effect of over 15% in size. Further: potency means the concentration at half of the fitted maximal effect. Put shortly: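 Wild-type HepG2 cells (2,000/well) were settled 5 h at 37 C, 5% CO2, then exposed to compounds in DMSO for 17 h. Caspase-3/7 activity was read by luminescence 30 min after adding Caspase-Glo 3/7 reagent at room temperature.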
(qHTS replaces the single test concentration by a dilution series.)

Assay [2] in a line: Caspase-3/7 induction in CHO-K1 cells by small molecules, qHTS cell viability counter screen (AID 1346979). Further: nearly all actives have a fitted effect of over 35% in size. Further: potency means the concentration at half of the fitted maximal effect. Put shortly: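 Cells (CHO-K1, wild type) are plated at 1,500 per well and incubated 5hr. Test compounds in DMSO are then pinned in, followed by 16hr at 37C and 5% CO2. Viability is read by CellTiter-Fluor fluorescence after 1hr.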
Assay [3] in a line: Caspase-3/7 induction in CHO-K1 cells by small molecules, qHTS assay (AID 1346980). Further: nearly all actives have a fitted effect of over 15% in size. Summed up: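 Wild-type cells were seeded at 1,500 per well and settled 5 hr at 37 C, 5% CO2, then exposed to DMSO-dissolved compounds for 17 hr. Caspase-Glo 3/7 reagent was added, and luminescence was read after 30min at room temperature.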
Assay [4] can be described thus: Caspase-3/7 induction in HepG2 cells by small molecules, qHTS cell viability counter screen (AID 1346981). Further: nearly all actives have a fitted effect of over 30% in size. Further: potency means the concentration at half of the fitted maximal effect. Put shortly: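 Cell viability is measured as a cytotoxicity counter screen alongside the Caspase-Glo 3/7 readout in identical wells. Wild-type HepG2 cells are treated with test compounds for 16 hr at 37 C before CellTiter-Fluor addition and a 1-hr incubation.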

In assay [5] the target is Voltage-gated inwardly rectifying potassium channel KCNH2 (Homo sapiens) (UniProt Q12809). Briefly: Human Ether-a-go-go-Related Gene (hERG) channel small molecule antagonists: fluorescence cell-based qHTS assay (AID 1671200).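 Further: hERG-expressing U2OS cells given a thallium stimulus after FluxOR II dye loading; series mostly up to about 77 µM; nearly all actives have a fitted effect of over 50% in size.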 Summed up: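 Channel function was assessed by thallium flux. Cells seeded the previous day and kept at 37 C took up FluxOR II dye over 1 h in the dark at room temperature, then sat another 10 min before stimulation.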
On the technique in general: The hERG channel carries a current that helps repolarise heart muscle cells.

For assay [6], the target named is Nuclear receptor subfamily 1 group I member 2 (Homo sapiens) (UniProt O75469). Briefly: Human pregnane X receptor (PXR) small molecule agonists, qHTS assay (AID 1346982). Further: nearly all actives have a fitted effect of over 35% in size. Further: potency means the concentration at half of the fitted maximal effect. Put shortly: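 Cells: HepG2 stably carrying PXR-Luc. Medium held 5% charcoal-stripped FBS. Compounds in DMSO added after 5 hr plating, incubated 24 hr, then luminescence quantified with ONE-Glo.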

The target in assay [7] is Cytochrome P450 2D6 (Homo sapiens) (UniProt P10635). Briefly: Cytochrome P450 Family 2 Subfamily D Member 6 (CYP2D6) small molecule antagonists: luciferase reporter qHTS assay (AID 1671196). Further: nearly all actives have a fitted effect of over 50% in size. Further: potency means the concentration at half of the fitted maximal effect. Put shortly:
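Enzyme and proluciferin substrate were first combined with test chemical for 10 min at room temperature. Adding NADPH regeneration solution started a 1 h reaction, stopped with luciferin detection reagent and read by luminescence 20 min later.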

Assay [8] deals with Cytochrome P450 2C19 (Homo sapiens) (UniProt P33261). Briefly: Cytochrome P450 Family 2 Subfamily C Member 19 (CYP2C19) small molecule antagonists: luciferase reporter qHTS assay (AID 1671197). Further: nearly all actives have a fitted effect of over 65% in size. Further: potency means the concentration at half of the fitted maximal effect. Summed up:
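Relative luminescence units recorded 20 min after the detection reagent stopped a 1 h, 37C CYP2C19 reaction on proluciferin substrate, which was started by NADPH regeneration following 10 min room-temperature compound preincubation; ketoconazole positive control.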

In assay [9] the target is Cytochrome P450 1A2 (Homo sapiens) (UniProt P05177). Briefly: Cytochrome P450 Family 1 Subfamily A Member 2 (CYP1A2) small molecule antagonists: luciferase reporter qHTS assay (AID 1671199). Further: nearly all actives have a fitted effect of over 50% in size. Further: potency means the concentration at half of the fitted maximal effect. Put shortly:
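Compounds were incubated with CYP1A2 and a luminogenic proluciferin substrate for 10 min at room temperature before the reaction was started with NADPH regeneration solution. After 1 h, detection reagent was added and light output, proportional to CYP activity, was recorded.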
In general terms: A reporter such as luciferase makes a cellular process visible.

For assay [10], the target named is Cytochrome P450 3A4 (Homo sapiens) (UniProt P08684). Briefly: Cytochrome P450 Family 3 Subfamily A Member 4 (CYP3A4) small molecule antagonists: luciferase reporter qHTS assay (AID 1671201). Further: nearly all actives have a fitted effect of over 50% in size. Further: potency means the concentration at half of the fitted maximal effect. Summed up:
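Compounds in DMSO were pin-transferred onto CYP3A4 enzyme-substrate mix and held 10 min at room temperature. NADPH regenerating solution started the reaction for 1 h; luciferin detection reagent stopped it, and luminescence was read after 20 min.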

The target in assay [11] is Cytochrome P450 2C9 (Homo sapiens) (UniProt P11712). Briefly: Cytochrome P450 Family 2 Subfamily C Member 9 (CYP2C9) small molecule antagonists: luciferase reporter qHTS assay (AID 1671198). Further: nearly all actives have a fitted effect of over 50% in size. Further: potency means the concentration at half of the fitted maximal effect. Summed up: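 CYP2C9 activity was measured with a P450-Glo proluciferin substrate. Enzyme–substrate mix was held with compound for 10 min at room temperature, then NADPH regeneration solution was added for 1 h at 37C. Luciferin product was read as luminescence.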

Values joined by “and” are separate entries in the source; they are usually repeats but may differ in a detail not shown here. Identical values can stand only once. Inconclusive results are not listed. Some compounds were tested as several samples or in several runs, with calls that do not always agree. Active and inactive are the calls of the source. The call rests on the fitted dose curve; in most records, active means well fitted curve in the direction sought with a large enough effect in the repeat runs; inconclusive means weak or mixed curves; inactive means no such curve, though single readings can be large; an effect the other way counts as inactive or inconclusive.

Cytochrome P450 2C9 (Homo sapiens), sequence (P11712 whole entry, looked up): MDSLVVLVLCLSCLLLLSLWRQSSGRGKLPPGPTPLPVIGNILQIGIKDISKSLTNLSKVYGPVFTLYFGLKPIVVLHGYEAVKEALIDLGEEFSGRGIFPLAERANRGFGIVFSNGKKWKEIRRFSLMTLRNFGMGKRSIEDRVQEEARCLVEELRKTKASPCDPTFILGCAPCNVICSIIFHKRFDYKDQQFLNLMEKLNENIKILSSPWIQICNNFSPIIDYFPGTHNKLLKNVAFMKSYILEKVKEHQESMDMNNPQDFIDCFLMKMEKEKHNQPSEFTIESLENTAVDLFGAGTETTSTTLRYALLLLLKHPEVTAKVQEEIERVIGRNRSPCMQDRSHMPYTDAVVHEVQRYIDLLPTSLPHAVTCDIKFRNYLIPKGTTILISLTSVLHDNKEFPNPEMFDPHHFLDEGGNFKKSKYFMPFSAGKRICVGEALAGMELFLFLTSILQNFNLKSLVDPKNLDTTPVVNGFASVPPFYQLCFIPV
Voltage-gated inwardly rectifying potassium channel KCNH2 (Homo sapiens), sequence (Q12809 whole entry, looked up): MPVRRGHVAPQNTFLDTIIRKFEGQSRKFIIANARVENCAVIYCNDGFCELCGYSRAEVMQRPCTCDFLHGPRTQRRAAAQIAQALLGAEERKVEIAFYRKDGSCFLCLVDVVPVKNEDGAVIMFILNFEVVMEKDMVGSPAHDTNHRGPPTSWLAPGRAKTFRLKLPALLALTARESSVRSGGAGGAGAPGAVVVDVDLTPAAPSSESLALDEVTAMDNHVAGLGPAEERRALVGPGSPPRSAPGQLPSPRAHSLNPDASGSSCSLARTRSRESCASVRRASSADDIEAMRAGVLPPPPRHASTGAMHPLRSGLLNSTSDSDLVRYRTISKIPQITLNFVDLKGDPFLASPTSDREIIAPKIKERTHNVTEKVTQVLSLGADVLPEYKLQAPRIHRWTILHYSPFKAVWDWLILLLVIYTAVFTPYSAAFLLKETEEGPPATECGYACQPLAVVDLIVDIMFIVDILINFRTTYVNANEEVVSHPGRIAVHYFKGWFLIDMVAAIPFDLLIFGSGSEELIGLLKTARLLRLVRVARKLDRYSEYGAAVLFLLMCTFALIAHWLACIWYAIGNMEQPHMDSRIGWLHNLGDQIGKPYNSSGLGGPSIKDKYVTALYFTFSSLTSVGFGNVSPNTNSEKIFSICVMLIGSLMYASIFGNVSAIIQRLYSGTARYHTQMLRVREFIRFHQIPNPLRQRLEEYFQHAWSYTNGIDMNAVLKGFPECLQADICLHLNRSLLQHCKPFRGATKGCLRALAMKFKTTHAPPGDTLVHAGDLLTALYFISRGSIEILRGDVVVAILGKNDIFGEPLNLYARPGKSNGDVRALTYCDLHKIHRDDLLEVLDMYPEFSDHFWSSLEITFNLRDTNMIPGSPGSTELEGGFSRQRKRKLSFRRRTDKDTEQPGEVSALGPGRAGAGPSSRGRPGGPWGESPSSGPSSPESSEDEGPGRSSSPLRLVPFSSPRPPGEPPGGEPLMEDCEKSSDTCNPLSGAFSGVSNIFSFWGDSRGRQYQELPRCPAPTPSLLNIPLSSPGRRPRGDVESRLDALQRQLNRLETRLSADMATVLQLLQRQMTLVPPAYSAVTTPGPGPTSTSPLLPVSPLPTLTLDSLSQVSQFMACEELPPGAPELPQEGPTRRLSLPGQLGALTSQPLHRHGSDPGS
Cytochrome P450 1A2 (Homo sapiens), sequence (P05177 whole entry, looked up): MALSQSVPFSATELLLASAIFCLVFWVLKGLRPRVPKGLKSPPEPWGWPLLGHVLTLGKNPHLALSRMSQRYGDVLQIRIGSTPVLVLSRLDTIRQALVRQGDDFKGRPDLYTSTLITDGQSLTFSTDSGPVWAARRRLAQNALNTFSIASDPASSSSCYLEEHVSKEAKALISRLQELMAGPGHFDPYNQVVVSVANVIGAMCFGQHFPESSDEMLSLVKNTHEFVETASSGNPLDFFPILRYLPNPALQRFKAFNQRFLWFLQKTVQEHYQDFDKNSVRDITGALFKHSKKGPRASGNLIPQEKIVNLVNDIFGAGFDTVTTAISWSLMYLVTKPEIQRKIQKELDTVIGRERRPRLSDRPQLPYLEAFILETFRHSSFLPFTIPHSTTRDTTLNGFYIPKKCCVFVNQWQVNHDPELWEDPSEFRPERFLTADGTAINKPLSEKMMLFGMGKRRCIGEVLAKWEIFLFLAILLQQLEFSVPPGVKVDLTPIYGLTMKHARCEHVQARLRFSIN
Cytochrome P450 2D6 (Homo sapiens), sequence (P10635 whole entry, looked up): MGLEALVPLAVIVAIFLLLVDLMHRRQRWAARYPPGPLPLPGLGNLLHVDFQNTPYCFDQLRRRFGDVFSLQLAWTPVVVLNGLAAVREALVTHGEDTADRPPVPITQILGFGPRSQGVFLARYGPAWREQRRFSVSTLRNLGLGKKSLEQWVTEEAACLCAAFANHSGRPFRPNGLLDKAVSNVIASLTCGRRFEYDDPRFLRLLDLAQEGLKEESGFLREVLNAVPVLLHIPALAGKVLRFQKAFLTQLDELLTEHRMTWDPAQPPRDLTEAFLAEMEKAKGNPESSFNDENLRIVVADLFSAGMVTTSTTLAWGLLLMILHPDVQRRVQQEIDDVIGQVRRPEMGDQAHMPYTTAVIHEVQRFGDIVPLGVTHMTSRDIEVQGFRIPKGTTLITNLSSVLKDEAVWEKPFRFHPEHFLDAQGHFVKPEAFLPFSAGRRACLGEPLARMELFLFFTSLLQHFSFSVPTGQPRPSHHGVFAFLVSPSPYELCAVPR
Cytochrome P450 3A4 (Homo sapiens), sequence (P08684 whole entry, looked up): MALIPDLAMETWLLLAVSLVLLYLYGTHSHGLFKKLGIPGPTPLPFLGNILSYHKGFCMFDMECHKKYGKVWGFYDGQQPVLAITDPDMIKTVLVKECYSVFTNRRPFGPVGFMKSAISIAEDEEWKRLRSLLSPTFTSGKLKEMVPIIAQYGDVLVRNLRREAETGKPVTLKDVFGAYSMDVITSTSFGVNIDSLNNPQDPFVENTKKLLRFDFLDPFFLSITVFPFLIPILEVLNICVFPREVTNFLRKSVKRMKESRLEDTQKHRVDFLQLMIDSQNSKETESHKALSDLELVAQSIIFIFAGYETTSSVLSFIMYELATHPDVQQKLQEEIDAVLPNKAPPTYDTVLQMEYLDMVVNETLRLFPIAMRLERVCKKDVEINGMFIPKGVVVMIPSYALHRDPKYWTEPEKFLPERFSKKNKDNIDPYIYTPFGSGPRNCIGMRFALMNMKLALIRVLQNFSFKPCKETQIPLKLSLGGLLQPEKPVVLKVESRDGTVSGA
Nuclear receptor subfamily 1 group I member 2 (Homo sapiens), sequence (O75469 whole entry, looked up): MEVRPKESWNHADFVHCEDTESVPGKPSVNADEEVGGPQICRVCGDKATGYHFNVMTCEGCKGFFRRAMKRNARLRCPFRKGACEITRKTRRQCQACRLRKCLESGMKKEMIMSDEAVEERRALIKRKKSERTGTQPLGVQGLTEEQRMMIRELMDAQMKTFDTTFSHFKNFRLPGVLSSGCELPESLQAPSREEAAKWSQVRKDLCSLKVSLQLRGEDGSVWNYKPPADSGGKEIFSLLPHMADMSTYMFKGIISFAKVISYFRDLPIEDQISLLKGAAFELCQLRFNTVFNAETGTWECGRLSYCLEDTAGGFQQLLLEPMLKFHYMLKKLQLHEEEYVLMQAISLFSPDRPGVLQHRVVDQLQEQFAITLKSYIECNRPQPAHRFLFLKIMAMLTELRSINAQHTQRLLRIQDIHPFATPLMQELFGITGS
Cytochrome P450 2C19 (Homo sapiens), sequence (P33261 whole entry, looked up): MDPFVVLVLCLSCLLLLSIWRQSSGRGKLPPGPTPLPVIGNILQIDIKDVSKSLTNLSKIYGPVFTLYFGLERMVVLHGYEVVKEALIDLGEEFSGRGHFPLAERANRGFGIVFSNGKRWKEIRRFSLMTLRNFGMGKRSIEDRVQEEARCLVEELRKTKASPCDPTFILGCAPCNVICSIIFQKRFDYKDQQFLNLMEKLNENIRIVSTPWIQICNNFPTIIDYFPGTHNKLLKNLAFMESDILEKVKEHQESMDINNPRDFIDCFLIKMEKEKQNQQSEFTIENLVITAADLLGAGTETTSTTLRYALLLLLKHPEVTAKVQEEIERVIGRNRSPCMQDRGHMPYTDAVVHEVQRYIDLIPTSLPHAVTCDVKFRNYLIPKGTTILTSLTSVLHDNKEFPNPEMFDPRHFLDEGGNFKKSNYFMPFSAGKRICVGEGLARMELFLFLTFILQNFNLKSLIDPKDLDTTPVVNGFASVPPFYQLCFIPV

With `CC(C)=CCC/C(C)=C\CO`, the Potency result in assay [1], in assay [2], in assay [3], in assay [4] and in assay [5] was “inactive” in each case.
Regarding `Nc1ccccc1N`, the Potency in [1] is 2.22 µM (active) and 9.41 µM (active); in assay [2] it was “inactive and 47.2 µM (active)”; in assay [4] it was 15 µM (active); in assay [6] it was 1.76 µM (active) and 7.7 µM (active); in [7] it was 36.4 µM (active) and 7.31 µM (active); in assay [8] it was 40.9 µM (active) and 17.8 µM (active). The Potency in [9] was 2.58 µM (active) and 13.8 µM (active). Also, the Potency result in assay [3] and in assay [5] was “inactive” each time.
With `CC(CCC(=O)O)(c1ccc(O)cc1)c1ccc(O)cc1`, the Potency entry in [1], in [2], in [3], in assay [4], in assay [6] and in [9] was “inactive” in each case. Besides, the Potency entry in assay [5] and in assay [10] was “inactive” each time. Moreover, the Potency result in [7] is “inactive and 25.2 µM (active)”; in assay [8], 71.8 µM (active) and 35.6 µM (active).
In the case of `Clc1nc(Cl)c(Cl)c(Cl)c1Cl`, the Potency entry in [1], in [2], in assay [3], in assay [4], in assay [6] and in assay [7] was “inactive” throughout. For the same compound, the Potency entry in [11], in [9], in assay [5] and in assay [10] was “inactive” each time. The Potency in assay [8] was 31.9 µM (active).
Regarding `CNCCCC12CCC(c3ccccc31)c1ccccc12`, the Potency in assay [2] is 61.1 µM (active) and inactive; in assay [4], 61.1 µM (active). The Potency entry in assay [3] is “inactive”.
Take `CCCCC(CC)COP(=O)(OCC(CC)CCCC)OCC(CC)CCCC` (centres undefined): the Potency entry in [1], in [2], in [3], in [4], in assay [7] and in assay [11] was “inactive” throughout. The Potency entry in assay [9] and in assay [5] was “inactive” throughout. Besides, the Potency entry is “inactive and 4.86 µM (active)” in assay [6]; “inactive and 71 µM (active)” in assay [8]; “inactive and 5.64 µM (active)” in assay [10].
Turning to `Cc1cccc(C(=O)O)c1`, the Potency in [1] was 13.5 µM (active) and inactive; in assay [2] it was 3.4 µM (active) and inactive; in assay [6], 9.57 µM (active) and inactive. Further, the Potency result in assay [3], in [7], in assay [8], in assay [11], in [9] and in assay [5] was “inactive” in each case. Moreover, the Potency result in assay [10] is “inactive”.
For the compound `CCCCC(CC)COCC1CO1` (centres undefined), the Potency entry in [1], in assay [2], in [3], in assay [4], in assay [6] and in assay [7] was “inactive” throughout. Also, the Potency entry in [8], in assay [11], in assay [9], in assay [5] and in assay [10] was “inactive” each time.
For `CN(C)c1nc(N(C)C)nc(N(C)C)n1`, the Potency entry in [1], in assay [2], in assay [3], in assay [4] and in assay [5] was “inactive” in each case.
As to `COc1ccccc1/C=C/C=O`, the Potency result in assay [1], in [3], in [4], in assay [7], in assay [11] and in assay [5] was “inactive” throughout. The Potency result in [10] was “inactive”. Besides, the Potency in assay [8] is 39.9 µM (active); in [9], 29 µM (active) and 25.2 µM (active).
Regarding `O=C(OCc1ccccc1)c1ccccc1O`, the Potency result in [1], in [2], in [3], in assay [4], in [6] and in assay [7] was “inactive” each time. The Potency result in assay [5] and in assay [10] was “inactive” in each case. For the same compound, the Potency in assay [8] is 5.6 µM (active) and 17.8 µM (active); in assay [11], 35.6 µM (active); in assay [9], 31.5 µM (active) and 28.3 µM (active).
With `CCCCCCCCCCCO`, the Potency entry in assay [1], in assay [2], in assay [3], in [4], in assay [6] and in [7] was “inactive” each time. The Potency entry in [5] and in assay [10] was “inactive” throughout. The Potency in assay [8] is 20.5 µM (active) and inactive.
On to `CCCCc1oc2ccccc2c1C(=O)c1cc(I)c(OCCN(CC)CC)c(I)c1`, for which the Potency was 48.9 µM (active) in assay [2]; 48.9 µM (active) in assay [4]; 3.09 µM (active) and 4.22 µM (active) in [6]. Also, the Potency entry in assay [3] was “inactive”.
For `c1ccc2cc(Nc3ccc(Nc4ccc5ccccc5c4)cc3)ccc2c1`, the Potency entry in assay [1], in assay [2], in assay [3], in assay [4], in [6] and in assay [7] was “inactive” each time. Moreover, the Potency entry in [8], in assay [11], in assay [5] and in assay [10] was “inactive” each time.
`CC(C)OC=O`: the Potency result in [1], in assay [2], in assay [3], in [4], in [6] and in [7] was “inactive” each time. Moreover, the Potency entry in [8], in assay [11], in assay [9], in assay [5] and in [10] was “inactive” throughout.
With `COC(C)COC(C)COC(C)CO` (centres undefined), the Potency result in assay [2], in assay [3], in assay [4], in assay [6], in assay [7] and in assay [8] was “inactive” throughout. The Potency result in assay [9], in assay [5] and in assay [10] was “inactive” each time. Further, the Potency in assay [11] is 22.4 µM (active).
